From PubChem BioAssay (NCATS)
Several values for one entry are separate records, joined by “and”; a condition that tells them apart may be missing. Equal values may be shown once. Records with an inconclusive call do not appear. Activity calls are given as the source filed them. Unless noted, the call rests on the fitted dose curve; in most records, active means well fitted curve in the direction sought with a large enough effect; inconclusive means small, poorly fitted or top-dose-only effect, or another doubt; inactive means no such curve, though single readings can be large; an effect the other way counts as inactive or inconclusive.

Columns and labels:
[1] = target: Peroxisome proliferator-activated receptor delta (Homo sapiens) (UniProt Q03181); test: qHTS assay for small molecule antagonists of peroxisome proliferator-activated receptor delta signaling (AID 588535; active means well fitted inhibition curve with a large enough effect in the signal ratio, with a control signal flat, not every such curve was filed as active; the % refers to the signal ratio)
Sequence of Peroxisome proliferator-activated receptor delta (Homo sapiens) (Q03181 whole entry, looked up): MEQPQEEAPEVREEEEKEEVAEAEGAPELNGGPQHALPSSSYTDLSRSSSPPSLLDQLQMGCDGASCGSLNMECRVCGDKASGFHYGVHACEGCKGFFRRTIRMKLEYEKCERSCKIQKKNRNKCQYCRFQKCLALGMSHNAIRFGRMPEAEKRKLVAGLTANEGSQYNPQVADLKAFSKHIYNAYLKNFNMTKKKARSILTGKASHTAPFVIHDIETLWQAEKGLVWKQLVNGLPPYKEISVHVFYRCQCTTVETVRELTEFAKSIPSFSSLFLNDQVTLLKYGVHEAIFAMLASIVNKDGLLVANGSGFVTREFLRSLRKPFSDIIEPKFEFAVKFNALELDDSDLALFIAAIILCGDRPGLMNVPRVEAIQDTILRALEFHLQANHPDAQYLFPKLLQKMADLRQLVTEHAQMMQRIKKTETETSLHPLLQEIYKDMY
Outline: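 Antagonist-mode beta-lactamase reporter (GeneBLAzer PPAR-delta-UAS-bla) in HEK293T cells, 2% charcoal/dextran FBS, 4000 cells/well. Compound titrations, 18 h at 37 C; CCF4 ratio read, IC50 and efficacy from Hill fits.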

[2] = target: Peroxisome proliferator-activated receptor gamma (Homo sapiens) (UniProt P37231); test: qHTS assay for small molecule agonists of peroxisome proliferator-activated receptor gamma signaling (AID 588536; active means well fitted curve in the direction sought with a large enough effect in the signal ratio, with a control signal flat, not every such curve was filed as active; the % refers to the signal ratio;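 further: 0% = DMSO basal wells and 100% = rosiglitazone at 2 µM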)
Sequence of Peroxisome proliferator-activated receptor gamma (Homo sapiens) (P37231 whole entry, looked up): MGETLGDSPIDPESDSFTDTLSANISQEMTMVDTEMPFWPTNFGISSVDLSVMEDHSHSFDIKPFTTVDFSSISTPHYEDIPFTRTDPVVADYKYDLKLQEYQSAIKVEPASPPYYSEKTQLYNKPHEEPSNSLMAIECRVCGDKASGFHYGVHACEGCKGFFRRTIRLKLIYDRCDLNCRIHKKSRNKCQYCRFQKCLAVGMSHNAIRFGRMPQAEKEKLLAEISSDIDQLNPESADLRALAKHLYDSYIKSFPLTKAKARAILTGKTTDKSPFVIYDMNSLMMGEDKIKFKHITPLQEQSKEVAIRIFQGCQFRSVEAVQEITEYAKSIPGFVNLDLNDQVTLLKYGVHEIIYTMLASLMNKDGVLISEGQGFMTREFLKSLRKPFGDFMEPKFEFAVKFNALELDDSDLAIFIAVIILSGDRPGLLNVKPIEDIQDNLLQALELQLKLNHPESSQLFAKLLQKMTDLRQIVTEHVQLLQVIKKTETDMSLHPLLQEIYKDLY
Outline: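 Ratiometric blue/green fluorescence (405 nm excitation; 460 and 530 nm emission) from CCF4-loaded HEK293 reporter cells serves as signal. Exposure to test compounds lasts 16 h at 37 C in medium containing 1% charcoal/dextran-treated serum.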

[3] = target: Peroxisome proliferator-activated receptor gamma (Homo sapiens) (UniProt P37231); test: qHTS assay for small molecule antagonists of peroxisome proliferator-activated receptor gamma signaling (AID 588537; active means well fitted inhibition curve with a large enough effect in the signal ratio, with a control signal flat, not every such curve was filed as active; the % refers to the signal ratio;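 further: reporter cells co-stimulated with 50 nM rosiglitazone agonist during compound treatment; % of control where 0% means no effect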)
Outline: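 PPARγ-UAS-bla HEK293 cells (3000/well) in 1% charcoal/dextran-stripped FBS are treated with compound, then stimulated with 50 nM rosiglitazone for 16 h at 37 °C. Read-out is CCF4 β-lactamase fluorescence after 2 h at RT. IC50 comes from Hill fits normalised to rosiglitazone and DMSO.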

[4] = qHTS assay for small molecule agonists of retinoid X receptor alpha signaling (AID 588544; calls by dose curve;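 on activation: 0% = DMSO basal wells and 100% = reference agonist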); details: HEK293T RXRa-UAS-bla, beta-lactamase reporter, 18 h; 530 nm emission
[5] = target: Retinoic acid receptor RXR-alpha (Homo sapiens) (UniProt P19793); test: as above
Sequence of Retinoic acid receptor RXR-alpha (Homo sapiens) (P19793 whole entry, looked up): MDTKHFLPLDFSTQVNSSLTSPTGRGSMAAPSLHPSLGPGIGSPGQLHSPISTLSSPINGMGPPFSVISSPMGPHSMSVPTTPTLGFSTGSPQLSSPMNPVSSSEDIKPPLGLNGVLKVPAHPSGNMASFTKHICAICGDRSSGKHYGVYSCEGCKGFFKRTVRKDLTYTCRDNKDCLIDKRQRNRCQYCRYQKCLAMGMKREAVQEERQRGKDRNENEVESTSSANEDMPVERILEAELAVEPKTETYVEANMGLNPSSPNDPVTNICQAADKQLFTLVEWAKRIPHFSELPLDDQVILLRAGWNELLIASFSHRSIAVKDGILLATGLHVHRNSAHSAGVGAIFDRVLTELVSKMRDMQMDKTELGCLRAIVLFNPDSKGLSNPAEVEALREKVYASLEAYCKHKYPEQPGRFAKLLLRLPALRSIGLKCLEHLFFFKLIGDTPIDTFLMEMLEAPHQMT

[6] = target: Thyroid hormone receptor beta (Homo sapiens) (UniProt P10828); test: qHTS assay for small molecule agonists of thyroid hormone receptor beta signaling (AID 588545; calls by dose curve;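 further: 0% = DMSO only and 100% = 10 nM T3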)
Sequence of Thyroid hormone receptor beta (Homo sapiens) (P10828 whole entry, looked up): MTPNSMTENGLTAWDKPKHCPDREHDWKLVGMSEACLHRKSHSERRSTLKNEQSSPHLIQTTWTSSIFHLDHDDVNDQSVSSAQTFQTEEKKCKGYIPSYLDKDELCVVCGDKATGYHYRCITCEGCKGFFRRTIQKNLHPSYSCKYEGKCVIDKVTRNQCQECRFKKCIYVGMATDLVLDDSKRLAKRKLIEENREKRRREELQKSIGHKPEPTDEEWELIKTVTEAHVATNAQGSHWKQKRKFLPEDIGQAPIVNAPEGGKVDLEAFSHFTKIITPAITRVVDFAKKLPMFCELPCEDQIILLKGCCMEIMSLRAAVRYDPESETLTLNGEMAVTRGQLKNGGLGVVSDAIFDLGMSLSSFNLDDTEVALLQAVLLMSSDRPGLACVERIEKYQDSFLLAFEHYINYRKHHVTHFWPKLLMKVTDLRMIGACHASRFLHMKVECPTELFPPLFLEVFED
Outline: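 TR-UAS-bla-GripTite HEK 293 cells in medium with 2% charcoal/dextran FBS, 0.1 mM NEAA and 1 mM sodium pyruvate were treated with titrated compounds for 18 hrs at 37 C. Beta-lactamase reporter was read with CCF4 dye (ex 405, em 460/530 nm); EC50 from Hill fits.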

[7] = qHTS assay for small molecule antagonists of retinoid X receptor alpha signaling (AID 588546; active means well fitted inhibition curve with a large enough effect in the signal ratio, with a control signal flat, not every such curve was filed as active; the % refers to the signal ratio;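 further: cells stimulated with 9-cis-retinoic acid as agonist; on the % scale 0 is the no-effect control and ±100 the full control effect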); details: HEK293T RXRa-UAS-bla, beta-lactamase ratio, antagonist mode; measured here: W530 green channel, cytotoxicity proxy
Outline: (§1)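 Beta-lactamase reporter inhibition, read as CCF4 fluorescence ratio (ex 405, em 460/530 nm) after 2 h at RT. HEK293T UAS-bla cells, 2500/well, were stimulated with 9-cis-RA at 500 or 100 nM final alongside test compound for 18 h at 37 C.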

[8] = target: Retinoic acid receptor RXR-alpha (Homo sapiens) (UniProt P19793); test: as above; details: HEK293T RXRa-UAS-bla, beta-lactamase ratio, antagonist mode
Outline: as §1

[9] = target: Thyroid hormone receptor beta (Homo sapiens) (UniProt P10828); test: qHTS assay for small molecule antagonists of thyroid hormone receptor beta signaling (AID 588547; active means well fitted inhibition curve with a large enough effect in the signal ratio, with a control signal flat, not every such curve was filed as active; the % refers to the signal ratio;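 further: cells stimulated with 0.4 nM T3 agonist during compound exposure; series mostly up to about 77 µM; on the % scale 0 is the no-effect control and ±100 the full control effect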); details: TR-UAS-bla HEK293, beta-lactamase ratio, antagonist mode, 18 h
Outline: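 TR-UAS-bla GripTite HEK293 cells in 2% charcoal/dextran FBS medium; compounds 0.59 nM to 92 uM with T3 at 0.4nM final, 18 h at 37 C. Beta-lactamase read by CCF4 fluorescence (460/530 nm); Hill fits gave IC50 and efficacy.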

[10] = qHTS assay for small molecule agonists of the antioxidant response element (ARE) signaling pathway (AID 651741; active means well fitted activation curve with a large enough effect in the signal ratio; the % refers to the signal ratio; further: % of control where 0% means no effect)
Outline: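 CellSensor ARE-bla HepG2 cells (2,000/well) carrying ARE-driven beta-lactamase, exposed 16 h at 37 C. LiveBLAzer B/G FRET substrate added for 2 h at room temperature; fluorescence intensity read.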

[11] = qHTS assay for small molecule activators of the p53 signaling pathway (AID 651743; active means well fitted activation curve with a large enough effect in the signal ratio, not every such curve was filed as active; the % refers to the signal ratio; further: series mostly up to about 92 µM; % of control where 0% means no effect); details: HCT-116 p53RE-bla, beta-lactamase FRET ratio, 16 h; activation: stronger effect = higher value
Outline: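 p53RE-bla HCT-116 cells carrying a beta-lactamase reporter under p53 response elements were exposed to compounds for 16 hours at 37 C. Reporter activity read as fluorescence after 2 hours at room temperature with LiveBLAzer B/G FRET substrate.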

[12] = qHTS assay for small molecule activators of the nuclear factor-kappa B (NF-kB) signaling pathway (AID 651749; active means well fitted activation curve with a large enough effect in the signal ratio; the % refers to the signal ratio; further: series mostly up to about 77 µM; % of control where 0% means no effect); details: NF-kB-bla ME-180 cells, beta-lactamase FRET ratio, 16 h; stronger effect = higher value
Outline: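 NF-kB-bla ME-180 cells carrying a beta-lactamase reporter under an NF-kB response element, 2,000 cells/well, exposed to compound for 16 hr at 37C; FRET-based beta-lactamase fluorescence read-out of pathway activation.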

[13] = qHTS assay for small molecule disruptors of the mitochondrial membrane potential - 1 hr assay (AID 651754; calls by dose curve; further: on the % scale 0 is the no-effect control and ±100 the full control effect; nearly all actives have a fitted effect of over 35% in size)
Outline: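 HepG2 cells, attached overnight, were exposed to compound for 1 hr at 37C, then stained 30 min with a potentiometric dye. Ratio of red aggregate (590nm) to green monomer (535nm) fluorescence reports membrane potential; collapse shifts signal toward green.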

[14] = qHTS assay for small molecule disruptors of the mitochondrial membrane potential - 5 hr assay (AID 651755; calls by dose curve; further: on the % scale 0 is the no-effect control and ±100 the full control effect; nearly all actives have a fitted effect of over 40% in size)
Outline: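 HepG2 cells (2,000/well), attached overnight, exposed to compound 5 hr at 37C, then Mito-MPS dye 30 min. Fluorescence read for monomers (490/535 nm) and aggregates (540/590 nm).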

[15] = target: Tumor necrosis factor (Homo sapiens) (UniProt P01375); test: qHTS assay to identify small molecules that stimulate Tumor Necrosis Factor-alpha (TNF-alpha) secretion (AID 651757; active means well fitted curve in the direction sought with a large enough effect in the signal ratio; the % refers to the signal ratio; further: 0% is about no effect)
Sequence of Tumor necrosis factor (Homo sapiens) (P01375 whole entry, looked up): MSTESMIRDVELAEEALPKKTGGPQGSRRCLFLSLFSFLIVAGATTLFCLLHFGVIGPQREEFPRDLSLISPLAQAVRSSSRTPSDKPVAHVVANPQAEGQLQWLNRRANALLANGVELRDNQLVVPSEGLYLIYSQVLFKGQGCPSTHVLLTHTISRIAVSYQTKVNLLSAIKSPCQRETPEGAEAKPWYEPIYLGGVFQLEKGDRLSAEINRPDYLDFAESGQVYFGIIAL
Outline: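 THP-1 cells (3000/well) exposed to compounds 17 hrs at 37 C. Secreted TNF-alpha detected by HTRF with cryptate- and XL665-labeled anti-TNF-alpha antibodies after 3 hr at room temperature.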

[16] = qHTS assay to identify small molecules that stimulate interleukin-8 (IL-8) secretion (AID 651758; active means well fitted activation curve with a large enough effect in the signal ratio; the % refers to the signal ratio; further: 0% is about no effect)
Outline: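 THP-1 cells (2000/well) exposed to compound 16 h at 37 C; secreted IL-8 then detected by HTRF with cryptate- and XL665-labelled anti-IL-8 antibody pair after 1-3 h at room temperature.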

[17] = qHTS assay for environmental chemicals that activate the Aryl hydrocarbon Receptor (AhR) signaling pathway (AID 651777); details: 1A2-DRE human hepatoma cells, luciferase, 24 h; activation: stronger effect = higher value; further: % of control where 0% means no effect; nearly all actives have a fitted effect of over 15% in size
Outline: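 Luminescence (One-Glo, 30 min, room temperature) reports AhR-driven luciferase in stably transfected human hepatoma cells bearing DRE and CYP1A2 promoter. Cells (1,200/well) were treated with compound for 24 hr at 37 C in qHTS format.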

[18] = target: Peroxisome proliferator-activated receptor alpha (Homo sapiens) (UniProt Q07869); test: qHTS assay for small molecule agonists of the peroxisome proliferator-activated receptor alpha (PPARalpha) signaling pathway (AID 651778); details: PathHunter PPARalpha complementation, chemiluminescence, 6 h; max response: stronger effect = higher value; further: % of control where 0% means no effect
Sequence of Peroxisome proliferator-activated receptor alpha (Homo sapiens) (Q07869 whole entry, looked up, the tested form may be a part): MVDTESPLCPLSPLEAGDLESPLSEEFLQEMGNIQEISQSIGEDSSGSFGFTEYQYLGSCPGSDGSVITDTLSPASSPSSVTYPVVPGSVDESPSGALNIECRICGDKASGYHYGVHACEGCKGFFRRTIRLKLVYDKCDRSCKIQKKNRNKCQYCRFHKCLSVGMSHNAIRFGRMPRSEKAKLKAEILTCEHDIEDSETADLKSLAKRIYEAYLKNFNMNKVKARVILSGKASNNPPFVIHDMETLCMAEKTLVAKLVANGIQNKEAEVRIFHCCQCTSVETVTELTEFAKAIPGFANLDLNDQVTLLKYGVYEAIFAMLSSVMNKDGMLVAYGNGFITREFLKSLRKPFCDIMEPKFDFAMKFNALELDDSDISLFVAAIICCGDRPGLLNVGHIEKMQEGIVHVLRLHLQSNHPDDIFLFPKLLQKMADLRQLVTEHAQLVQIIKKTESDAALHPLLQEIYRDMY
Outline: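 Enzyme-fragment complementation assay in which ligand-bound PPARalpha translocates and forms an active enzyme that generates chemiluminescence. Cells were plated overnight, exposed to compound for 6 hr at 37 C, and then given detection reagent for 60 min at room temperature.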

[19] = qHTS assay for small molecule agonists of the antioxidant response element (ARE) signaling pathway measured by Nrf2-dependant transcriptional activity (AID 720636; active means well fitted curve in the direction sought with a large enough effect in the repeat runs; an effect the other way counts as inactive or inconclusive; further: % of control where 0% means no effect)
Outline: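 Nrf2-dependent transcription read as ONE-Glo luciferase signal from ARE-luc HepG2 reporter cells after 16 hr compound treatment at 37 C, 5% CO2, in assay medium with 1% dialyzed FBS.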

[20] = qHTS assay for small molecule antagonists of the retinoid-related orphan receptor gamma (ROR-gamma) signaling pathway - cell viability counter screen (AID 720652; active means well fitted curve in the direction sought with a large enough effect in the repeat runs; an effect the other way counts as inactive or inconclusive;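 further: CHO reporter cells with doxycycline-induced ROR-gamma expression; series mostly up to about 92 µM; compound exposure lasted 16 hr before ATP read; on the % scale 0 is the no-effect control and ±100 the full control effect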)
Outline: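 CHO cells carrying TET-inducible ROR and RORE-luciferase reporter, plated 5 hr, then dosed with compound plus doxycycline. After 16 hr at 37 C, viability read as intracellular ATP by CellTiter-Glo luminescence.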

[21] = qHTS assay for small molecule agonists of the antioxidant response element (ARE) signaling pathway measured by Nrf2-dependant transcriptional activity - cell viability counter screen (AID 720653; active means well fitted curve in the direction sought with a large enough effect in the repeat runs; an effect the other way counts as inactive or inconclusive; further: on the % scale 0 is the no-effect control and ±100 the full control effect); details: ARE-bla HepG2 viability, CellTiter-Glo ATP luminescence, 16 h; max response: stronger effect = lower value
Outline: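 ARE-bla HepG2 cells treated with compounds for 16 h at 37C; this counter screen measures viability as intracellular ATP by CellTiter-Glo luminescence after 30 min at room temperature.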

[22] = qHTS assay for cell viability of HEK293 cells (AID 743288); details: ATP luminescence (CellTiter-Glo), 18 h; max response: stronger effect = lower value; further: on the % scale 0 is the no-effect control and ±100 the full control effect; nearly all actives have a fitted effect of over 50% in size
Outline: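 HEK293 parental, 2,000 cells/well; ≥5 h pre-incubation 37 C; pintool compound addition; 18 h, 37 C; CellTiter-Glo 30 min RT; luminescence read.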

[23] = qHTS assay for cell viability of the p53RE-bla HCT-116 cell line (AID 743292); further: on the % scale 0 is the no-effect control and ±100 the full control effect; nearly all actives have a fitted effect of over 55% in size
Outline: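 ATP-based luminescent viability (CellTiter-Glo, 30 min RT) after 16 h compound treatment at 37 C of p53RE-bla HCT-116 cells, seeded at 4,000 cells/well and rested 5 h before dosing.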

[24] = target: Nuclear receptor subfamily 1 group I member 2 (Rattus norvegicus) (UniProt Q9R1A7); test: qHTS assay for small molecule activators of the rat pregnane X receptor (rPXR) signaling pathway (AID 651751; call rule not given here; further: 0% is about no effect); details: rPXR reporter cells, luciferase (One-Glo), 24 h
Sequence of Nuclear receptor subfamily 1 group I member 2 (Rattus norvegicus) (Q9R1A7 whole entry, looked up): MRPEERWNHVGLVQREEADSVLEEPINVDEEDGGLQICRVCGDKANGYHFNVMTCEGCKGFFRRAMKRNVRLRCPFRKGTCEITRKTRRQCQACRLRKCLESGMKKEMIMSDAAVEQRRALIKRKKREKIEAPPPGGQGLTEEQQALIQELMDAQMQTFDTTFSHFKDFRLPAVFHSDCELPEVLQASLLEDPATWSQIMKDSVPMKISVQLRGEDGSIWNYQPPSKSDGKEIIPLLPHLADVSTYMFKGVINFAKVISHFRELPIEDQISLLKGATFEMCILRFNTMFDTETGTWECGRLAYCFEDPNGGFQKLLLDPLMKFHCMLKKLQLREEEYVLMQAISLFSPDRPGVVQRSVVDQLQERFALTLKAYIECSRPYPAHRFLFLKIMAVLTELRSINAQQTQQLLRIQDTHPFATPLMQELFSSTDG

[25] = qHTS assay for small molecule activators of the human pregnane X receptor (PXR) signaling pathway (AID 720659; call rule not given here; further: 0% is about no effect)

CC(CCC(=O)O)(c1ccc(O)cc1)c1ccc(O)cc1
0.685% and -9.17%: max response [7]
-8.9% and -10.2%: max response [4]
inactive: outcome [1] | outcome [2] | Potency [3] | Potency [5] | Potency [6] | max response [8] 11.2% and 0.834% | activity change % (negative = inhibition) [9] -0.624% | Potency [10] | activation [11] -5.03% and -5.24% | activation [12] 0.0681% and 0.181% | Potency [13] | Potency [14] | Potency [15] | Potency [16] | activation [17] 2.27% and -1.21% | max response [18] -9.77% and -1.13% | Potency [19] | Potency [20] | max response [21] -5.33% and -3.83% | max response [22] -3.82% and -8.09% | Potency [23] | max response [24] -1.81% and -3.54% | outcome [25]
